# According to the supplement of paper PMC6555819:
# System: PPARg:RXRa 30nM:10nM, anti-RXR (NR concentration 30 nM, RXRa partner concentration 10 nM)
# Assay: PBM binding z-score (relative to random genomic background probes); higher = stronger binding; sequences stand for … in GC…GCGATTGACAGCGTAGAATGAAGG
# Procedure, shortened: (§1)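 Binding buffer was PBS pH 7.4 with 2% milk, 0.02% Triton X-100, 1 mM DTT, 0.2 mg/mL BSA and 0.4 mg/ml salmon testes DNA. In it, ligand-free nuclear receptor dimers were incubated 1 h on custom Agilent 4×180K protein-binding microarrays carrying double-stranded probes. Antibodies against each partner (one per run) detected binding, and z-scores were calculated against random background probes after regression normalization of scanned fluorescence.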
row,Sequence,PBM binding z-score
1,ATCGAAAGGTAGACGAGGTGAGTATACACCGTTT,0.55
2,CAGCCTAGGTCAGGGCCGGTATAGGAGGAACGTT,-0.326
3,CAAACTAGGTCAAGAGGTCGAAGTCCGCTTCCCG,5.95
4,TAGCCTAGGTCATTGGGGCAGTATAGTACGCATC,1.15
5,CGAACTAGGTCATTGACAGGACAGTGAATAGTAA,3.8
6,AGATGTAGGTTACATCCGGGTCATTCAGGCTATG,1.77
7,CAAACTAGGTCAAAGAGGTCAAAGTCCGTGCGTA,6.36
8,CATACAGGGTCAGCTAGGCCAGGGTAGGGACGGC,0.569
9,GCTTACGGGTCGAAGGTTATAGCATGAATAGAAT,4.94
10,CCTATTGGGCCACGAAAGGTCATTGATTCAGTGA,1.71
11,CCCACTGGGCCAAAGGTCATTGATTCCAATGCTC,10.2
12,CCGACTGGGGCAAAAGTTACCATACTCAGTACGA,4.45
13,ACTAGCAGGCCAAGTTTGGGTCACTCTAACAAAG,-0.547
14,CGAACTAAGTCAGAACAGGACAGTGAAGGATGAT,0.171
15,ACAGACAGTTGATGAAGGTAACTCAGGCTATCAT,-0.0201
16,ATCTCTAGGTAACCAAGTTCAGTGGATGCCGAAC,0.192
17,CAAACTAGGTCACCGGAAGGTCAAGGTCCGCATG,5.66
18,CCTTACGGGTCACTGACAGTTTATAGCATTTGGA,1.57
19,AGGCAAAGTTCAGGACGAGGTAACGTAAAGCACG,1.44
20,CGTCCAAGGCCAGCAGGTCAGTGAAAGCGACGTG,-0.911

row,Sequence,PBM binding z-score
1,ATCTCTAGGTAAGACTCAGTGCAGTGAAGAACGC,0.104
2,CCGACTGGGGCATAAGGTTAACATAAGCCAGCCC,1.27
3,CCTAGCAGGCCAGGGTCACTCATGCATTTCGCTT,-0.332
4,CAAACTAGGTCAAGAGGTCATAGTCCGCTTCCCG,6.96
5,ATCTCTAGGTAAGAGTCAGTTCAGTGAAGAACGC,0.45
6,GGAACGAGGGCGAGTTGATAGCAGAGTTTGATGG,-0.495
7,CGTCAATGTTCAAGGTAACGTAACAGAAAGCAGC,0.263
8,CCTACTGGGCCAAGGGCATTGATCAGTCAAAGCA,1
9,ATATGTCGGTTATCGGGTCATTCAGTTTGCGCAT,0.785
10,GCTAGCAGGCCATTTGGGTCACTCAGTGACGGGC,-0.825
11,CATTACGGGTCAAGGTTATAGCACGGGTGGTACG,2.22
12,TCTCGGAGGACACGAAAGGTCATAGCTCGACATC,3.01
13,CCGGACAGGTGAAAGGTAACTCAGTCTGGTACGC,3.2
14,CCAGACAGGTGAGAAGGTAACTTAGCCTCGATTA,-0.0164
15,TCGAGTAGGTTAGTCGGGGCATTCAACCAACATA,1.41
16,CCTTGCAGGCCAATCTGGGTCACTCAAGGCTTGA,-0.0639
17,CTCGAAAGGTCGGTTGAGGTGAGTACACGGATAA,0.191
18,CCTGCTAGGTCGATGGTCAGCTAAAGCAGCTCGC,-0.649
19,CCTCGGAGGACAGAAGGTCAGGGCTGTCCGCTTT,-0.426
20,CCTACTGGGCCAAGGTCAATGATCAGTCAAAGCA,2.07

# System: PPARg:RXRa 90nM:30nM, anti-RXR (NR concentration 90 nM, RXRa partner concentration 30 nM)
# Assay: as above
# Procedure, shortened: as §1
row,Sequence,PBM binding z-score
1,ATCGAAAGGTAGACGAGGTGAGTATACACCGTTT,0.0652
2,CAGCCTAGGTCAGGGCCGGTATAGGAGGAACGTT,-0.0222
3,CAAACTAGGTCAAGAGGTCGAAGTCCGCTTCCCG,7.63
4,TAGCCTAGGTCATTGGGGCAGTATAGTACGCATC,3.06
5,CGAACTAGGTCATTGACAGGACAGTGAATAGTAA,5.54
6,AGATGTAGGTTACATCCGGGTCATTCAGGCTATG,3.53
7,CAAACTAGGTCAAAGAGGTCAAAGTCCGTGCGTA,7.64
8,CATACAGGGTCAGCTAGGCCAGGGTAGGGACGGC,1.95
9,GCTTACGGGTCGAAGGTTATAGCATGAATAGAAT,6.88
10,CCTATTGGGCCACGAAAGGTCATTGATTCAGTGA,3.67
11,CCCACTGGGCCAAAGGTCATTGATTCCAATGCTC,11
12,CCGACTGGGGCAAAAGTTACCATACTCAGTACGA,6.52
13,ACTAGCAGGCCAAGTTTGGGTCACTCTAACAAAG,-0.605
14,CGAACTAAGTCAGAACAGGACAGTGAAGGATGAT,-0.00279
15,ACAGACAGTTGATGAAGGTAACTCAGGCTATCAT,-0.134
16,ATCTCTAGGTAACCAAGTTCAGTGGATGCCGAAC,0.555
17,CAAACTAGGTCACCGGAAGGTCAAGGTCCGCATG,8.09
18,CCTTACGGGTCACTGACAGTTTATAGCATTTGGA,3.25
19,AGGCAAAGTTCAGGACGAGGTAACGTAAAGCACG,3.05
20,CGTCCAAGGCCAGCAGGTCAGTGAAAGCGACGTG,-0.203

row,Sequence,PBM binding z-score
1,ATCTCTAGGTAAGACTCAGTGCAGTGAAGAACGC,-0.0649
2,CCGACTGGGGCATAAGGTTAACATAAGCCAGCCC,2.84
3,CCTAGCAGGCCAGGGTCACTCATGCATTTCGCTT,0.442
4,CAAACTAGGTCAAGAGGTCATAGTCCGCTTCCCG,8.16
5,ATCTCTAGGTAAGAGTCAGTTCAGTGAAGAACGC,0.958
6,GGAACGAGGGCGAGTTGATAGCAGAGTTTGATGG,-0.42
7,CGTCAATGTTCAAGGTAACGTAACAGAAAGCAGC,0.00705
8,CCTACTGGGCCAAGGGCATTGATCAGTCAAAGCA,2.55
9,ATATGTCGGTTATCGGGTCATTCAGTTTGCGCAT,2.19
10,GCTAGCAGGCCATTTGGGTCACTCAGTGACGGGC,-0.0196
11,CATTACGGGTCAAGGTTATAGCACGGGTGGTACG,4.39
12,TCTCGGAGGACACGAAAGGTCATAGCTCGACATC,3.37
13,CCGGACAGGTGAAAGGTAACTCAGTCTGGTACGC,5.45
14,CCAGACAGGTGAGAAGGTAACTTAGCCTCGATTA,0.0696
15,TCGAGTAGGTTAGTCGGGGCATTCAACCAACATA,1.11
16,CCTTGCAGGCCAATCTGGGTCACTCAAGGCTTGA,1.2
17,CTCGAAAGGTCGGTTGAGGTGAGTACACGGATAA,0.951
18,CCTGCTAGGTCGATGGTCAGCTAAAGCAGCTCGC,0.713
19,CCTCGGAGGACAGAAGGTCAGGGCTGTCCGCTTT,0.349
20,CCTACTGGGCCAAGGTCAATGATCAGTCAAAGCA,3.39
